Among the test systems are HCT-15 colon; HT29 colon; SNB-75 CNS; SNB-19 CNS; U251 CNS; PC-3 prostate; UACC-62 melanoma; LOX IMVI melanoma; SK-MEL-28 melanoma.
Experiment in all cases: NCI-60 one-dose screen, 48 h (100 = growth as untreated, 0 = no growth, -100 = all killed)
Conditions in all cases: 10 µM unless noted

From PubChem BioAssay (NCI) come the findings set out here.

The panel holds about 83,000 compounds, 20% with a hit somewhere; the sample as a whole holds those more often.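 Cells were grown in 96-well plates and exposed to the test compound at a single concentration for 48 hours; results are reported as percent growth, with values below 10 considered active.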 Unmarked numbers belong to inactive results. Active and inactive are the calls of the source.

As for `CCCCCC(=O)Oc1ccc(/C(=C(\C)c2ccc(OC)cc2)c2ccc(OCCN3CCCCC3)cc2)cc1`, the growth with HCT-15 colon is 9.94% (active); with HT29 colon, 8.71% (active); in the experiment on SNB-75 CNS it was 64%; in the experiment with SNB-19 CNS, 74.4%; in the experiment with U251 CNS it was 45.4%; in the experiment on PC-3 prostate it was 51.1%. In addition, the growth was 6.92% (active) with UACC-62 melanoma, 33.5% in the experiment with LOX IMVI melanoma and 27.6% in the experiment on SK-MEL-28 melanoma.

On to `CN1C(=O)C2(SCC(C(=O)NCc3ccccc3)N2C(=O)C2CCCCC2)c2ccccc21` (configuration not stated), for which the growth in the experiment on HCT-15 colon is 99.2%; in the experiment with HT29 colon it was 102%; in the experiment on SNB-75 CNS, 47.2%; in the experiment with SNB-19 CNS, 98.5%; in the experiment on U251 CNS, 98.3%; in the experiment with PC-3 prostate it was 82.8%. The growth in the experiment on UACC-62 melanoma is 93.4%; in the experiment on LOX IMVI melanoma it was 91.6%; in the experiment with SK-MEL-28 melanoma, 113%.

As for `CCOC(=O)C(C)(C#N)C1C=CCCC1` (configuration not stated), the growth is 91.3% in the experiment on HCT-15 colon; 94.7% in the experiment with HT29 colon; 78.3% with SNB-75 CNS; 87.9% in the experiment on SNB-19 CNS; 106% in the experiment with U251 CNS; 94.2% in the experiment on PC-3 prostate. Further, the growth in the experiment on UACC-62 melanoma was 97.7%; in the experiment with LOX IMVI melanoma, 96.1%; in the experiment with SK-MEL-28 melanoma it was 96.2%.

In the case of `O=C(Cc1ccc(/C=C/C(=O)c2ncc[nH]2)cc1)Nc1ccc(F)cc1`, the growth is 5.31% (active) in the experiment on HCT-15 colon; 3.91% (active) with HT29 colon; 20.4% with SNB-75 CNS; 14.2% in the experiment with SNB-19 CNS; 8.1% (active) in the experiment on U251 CNS; 32.9% in the experiment with PC-3 prostate. The growth is 40.5% in the experiment with UACC-62 melanoma, 2.77% (active) in the experiment on LOX IMVI melanoma and 87.2% in the experiment with SK-MEL-28 melanoma.

For `CC1=C(O)C(=O)C(C(C#N)(C#N)C(C#N)C#N)C1` (configuration not stated), the growth is 98.9% with HCT-15 colon; 111% in the experiment on HT29 colon; 81.5% in the experiment with SNB-75 CNS; 108% with SNB-19 CNS; 113% with U251 CNS; 106% in the experiment on PC-3 prostate. The growth with UACC-62 melanoma is 97.6%; with LOX IMVI melanoma, 96.5%; in the experiment with SK-MEL-28 melanoma, 114%.

As to `CC[N+](CC)=c1sc2c(s1)C(c1ccc(Cl)cc1)Oc1ccc(Cl)cc1-2` (configuration not stated), the growth is 62.9% with HCT-15 colon; 0.814% (active) in the experiment with HT29 colon; 4.43% (active) in the experiment with SNB-75 CNS; 12% in the experiment on SNB-19 CNS; -53.8% (active) in the experiment on U251 CNS; 3.92% (active) with PC-3 prostate. Also, the results for the growth in the experiment with UACC-62 melanoma, in the experiment with LOX IMVI melanoma and in the experiment with SK-MEL-28 melanoma were -2.82% (active), -62.7% (active) and 18%, respectively.

For `O=C(/C=C/C=C/c1ccc2c(c1)OCO2)N/N=C\c1ccc(O)cc1O`, the growth with HCT-15 colon was 17%; with HT29 colon it was 48.1%; with SNB-75 CNS, 64%; in the experiment with SNB-19 CNS, 49.3%; in the experiment on U251 CNS, 31.3%; in the experiment with PC-3 prostate it was 38%. Also, the growth was 14.3% with UACC-62 melanoma, 9.69% (active) in the experiment on LOX IMVI melanoma and 42.1% in the experiment with SK-MEL-28 melanoma.

Consider `CC(=O)Nc1ccc(S(=O)(=O)Nc2cccc(-c3nc(-c4ccc(NC(=O)c5cccnc5)cc4Cl)no3)c2)cc1`, for which the growth was 88.3% with HCT-15 colon; 9.79% (active) in the experiment on HT29 colon; 27.6% in the experiment on SNB-75 CNS; 37.7% in the experiment with SNB-19 CNS; 29.7% in the experiment on U251 CNS; 25.8% in the experiment on PC-3 prostate. In addition, the growth was 37.4% in the experiment on UACC-62 melanoma, 40.2% in the experiment with LOX IMVI melanoma and 50.6% with SK-MEL-28 melanoma.

For the compound `COc1cc2c(cc1-c1c(C)noc1C)ncc1nc(C3CCCCC3)n([C@H](C)COC(F)F)c12`, the growth was 15.1% with HCT-15 colon; 19.3% in the experiment with HT29 colon; 41% in the experiment with SNB-75 CNS; 45.4% in the experiment with SNB-19 CNS; 45.7% in the experiment on U251 CNS; 35% in the experiment with PC-3 prostate. Further, the growth in the experiment on UACC-62 melanoma was 22.8%; with LOX IMVI melanoma, 11%; in the experiment on SK-MEL-28 melanoma, 49.9%.

`CN1CCN(Cc2ccc(NC(=O)c3cncc(C#Cc4cncn5ccnc45)c3)cc2C(F)(F)F)CC1`: the growth in the experiment on HCT-15 colon was 46.1%; with HT29 colon it was 19.2%; in the experiment on SNB-75 CNS, 123%; with SNB-19 CNS, 92.4%; with U251 CNS, 76.9%; in the experiment with PC-3 prostate, 90.3%. The figures for the growth in the experiment on UACC-62 melanoma, with LOX IMVI melanoma and in the experiment on SK-MEL-28 melanoma were 18.7%, 4.74% (active) and 30.3%, respectively.

As for `COc1cc2c(cc1-c1c(C)noc1C)ncc1nc(C3CCC(F)(F)CC3)n([C@H](C)COC(F)F)c12`, the growth was 16.8% in the experiment with HCT-15 colon; 17.3% with HT29 colon; 37% with SNB-75 CNS; 47.7% in the experiment on SNB-19 CNS; 46.8% in the experiment with U251 CNS; 33.1% in the experiment on PC-3 prostate. Besides, the growth in the experiment on UACC-62 melanoma was 17.8%; with LOX IMVI melanoma it was 14.8%; with SK-MEL-28 melanoma, 54.4%.

Turning to `CCN1CCC2(CC1)NC(=O)c1c(c3ccc(Cl)c(Cl)c3n1C)C2C#N` (configuration not stated), the growth in the experiment on HCT-15 colon is 14.3%; in the experiment on HT29 colon, 7.28% (active); in the experiment with SNB-75 CNS, 51.2%; in the experiment with SNB-19 CNS, 84.9%; in the experiment on U251 CNS, 57%; in the experiment on PC-3 prostate it was 47.1%. Besides, the growth in the experiment with UACC-62 melanoma is -83.2% (active); in the experiment on LOX IMVI melanoma, 30.6%; with SK-MEL-28 melanoma it was -100% (active).

Turning to `Oc1cccc2ccc(N/N=C/c3cc(CN4CCOCC4)c(O)c4ncccc34)nc12`, the growth was 26.2% with HCT-15 colon; 17.6% in the experiment with HT29 colon; 35.9% with SNB-75 CNS; 23.9% in the experiment with SNB-19 CNS; 5.22% (active) with U251 CNS; 28.5% with PC-3 prostate. Also, the growth was 2.18% (active) with UACC-62 melanoma, -71.1% (active) with LOX IMVI melanoma and 24% with SK-MEL-28 melanoma.
